Compounds with a hit are over-represented: about 0.85% of the library has one in this group of screens.
TDP1 block – blocks human tyrosyl-DNA phosphodiesterase 1. Q9NUW8. recombinant TDP1, AlphaScreen DNA substrate cleavage. Potency, µM (top dose mostly 130 µM), most hits filed as inhibitors. actives 0.28% (n = 350,000). AID 485290; also: nearly all actives have a fitted effect of over 40% in size
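Here, a 5' biotin and 3' phosphotyrosine-FITC DNA oligonucleotide reports Tdp1 activity: intact substrate bridges AlphaScreen beads, while cleavage leaves a 3' phosphate and drops signal. All incubations at room temperature.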
Tb PGK inh – T. brucei PGK inhibition. P07378. PGK/GAPDH coupled, Kinase-Glo luminescence, 60 min. Potency, µM (titrated, usually from 57.5 µM), most hits filed as inhibitors. actives 0.043% (n = 380,000); also: nearly all actives have a fitted effect of over 60% in size
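Recombinant glycosomal PGK reaction used 1,3-bisphosphoglycerate generated in-well by GAPDH (100nM final) in 100mM TEA pH 7.6, 5mM MgCl2, 0.01% Tween-20. After 60 minutes at room temperature, ATP was read by Kinase-Glo Plus luminescence end-point.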
GLS inh – glutaminase GLS (human) inhibition. O94925. GLS enzymatic activity, qHTS titration. Potency, µM (doses to about 45.5 µM), usual class: inhibitors. actives 0.21% (n = 410,000)
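hKGA in 45 mM KH2PO4 (pH 8.2), 0.02% Tween-20 with compound, then 1mM L-Glutamine (stock as added) plus glutamate oxidase/HRP/Amplex red coupling mix. Fluorescence read initially and after 30 min at RT; signal change reflects glutamate formation.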
APEX1 inh – blocks human APE1 abasic DNA cleavage. P27695. AID 2517. Potency, µM (titrated, usually from 65.8 µM), hits mostly inhibitors. recombinant APE1, TAMRA/BHQ-2 abasic DNA cleavage fluorescence. actives 0.35% (n = 350,000); also: nearly all actives have a fitted effect of over 55% in size
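Substrate: short duplex with […] THF abasic site, 5'-TAMRA and 3'-BHQ-2, 50 nM final. APE1 at 0.75 nM, preincubated 15 min RT with compound. Fluorescence increase from first to third read measured activity.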
BLM inh – Bloom syndrome helicase (human) inhibition. actives 0.2% (n = 350,000). recombinant BLM DNA unwinding, fluorescence dequenching. AID 2528. Potency, µM (doses to about 56.1 µM), hits mostly inhibitors; also: nearly all actives have a fitted effect of over 35% in size
RECQ1 inh-1 – inhibitors of human RECQ1 DNA helicase; RECQ1 DNA unwinding, red fluorescence kinetic read; Potency, µM (highest dose often 57.3 µM), most hits filed as inhibitors; actives 0.54% (n = 240,000); AID 2549; also: nearly all actives have a fitted effect of over 30% in size
Target sequence (P46063 whole entry, looked up): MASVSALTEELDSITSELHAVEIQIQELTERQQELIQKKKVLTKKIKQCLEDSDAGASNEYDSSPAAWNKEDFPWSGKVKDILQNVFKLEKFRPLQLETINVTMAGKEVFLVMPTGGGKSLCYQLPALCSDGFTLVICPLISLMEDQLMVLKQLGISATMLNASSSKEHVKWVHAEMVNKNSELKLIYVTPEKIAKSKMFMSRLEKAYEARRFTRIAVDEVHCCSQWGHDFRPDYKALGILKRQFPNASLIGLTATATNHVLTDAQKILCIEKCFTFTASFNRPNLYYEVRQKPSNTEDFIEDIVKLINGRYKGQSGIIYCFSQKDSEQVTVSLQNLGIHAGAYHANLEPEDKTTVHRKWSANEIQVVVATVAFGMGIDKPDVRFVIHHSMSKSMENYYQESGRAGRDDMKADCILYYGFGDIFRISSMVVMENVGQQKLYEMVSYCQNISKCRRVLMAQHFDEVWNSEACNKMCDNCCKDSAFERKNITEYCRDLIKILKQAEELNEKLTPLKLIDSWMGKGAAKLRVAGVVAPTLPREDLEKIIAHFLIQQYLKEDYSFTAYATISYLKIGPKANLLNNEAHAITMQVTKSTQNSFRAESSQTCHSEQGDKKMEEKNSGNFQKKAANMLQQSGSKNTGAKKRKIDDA
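50 nM RECQ1T1 preincubated 15 min with compound in Tris pH 8.0 buffer with MgCl2, DTT, Tween-20 and 2.5 ug/ml poly(dI-dC); started with 200 nM TAMRA/BHQ-2 forked duplex and 2 mM ATP. Unwinding read as fluorescence (525/598 nm), two reads 2 h apart.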
RECQ1 conf – confirmation of human RECQ1 helicase inhibitors. shares compounds with RECQ1 inh-1. RECQ1 helicase DNA unwinding, fluorescence. Potency, µM (titrated, usually from 229 µM), most hits filed as inhibitors. actives 28% (n = 610); also: nearly all actives have a fitted effect of over 45% in size
ADP FP counter – displaces ADP in a fluorescence polarization counter-screen for RECQ1 hits; shares compounds with RECQ1 inh-1; ADP fluorescence polarization displacement counterscreen; Potency, µM (top dose mostly 228 µM), hits mostly inhibitors; actives 27% (n = 530); also: nearly all actives have a fitted effect of over 45% in size
RECQ1 inh-2 – confirmation of human RECQ1 helicase inhibitors. shares compounds with RECQ1 inh-1. recombinant RECQ1 DNA unwinding, red fluorescence. Potency, µM (doses to about 119 µM), hits mostly inhibitors. actives 15% (n = 1,100); also: nearly all actives have a fitted effect of over 50% in size
Hits are given with their value; . = inactive; ? = inconclusive; / = no result given; [ ] = dose if it differs, or a comment. Calls follow the shape of the dose curve; as a rule, active = well fitted curve in the direction sought with a large enough effect; inconclusive = small, poorly fitted or top-dose-only effect, or another doubt; inactive = no such curve, though single readings can be large; an effect the other way counts as inactive or inconclusive.

SMILES | TDP1 block | Tb PGK inh | GLS inh | APEX1 inh | BLM inh | RECQ1 inh-1 | RECQ1 inh-2 | others
CCn1c(NN)nc2sc3c(c2c1=O)CCC3 | . | . | . | . | . | ? | .
CC(=O)Nc1ccc(OC2=NS(=O)(=O)c3ccccc32)cc1 | . | / | / | / | / | / | /
c1ccc(Cn2nnc3c(N4CCCCCC4)ncnc32)cc1 | . | . | . | . | . | ? | .
C/C(CCN1CCCc2nc(C)c(C)cc21)=N\O[C@@H](C)c1cn([C@H](CO)Cc2ccccc2)nn1 | .[21 µM] | / | / | ? | .[12.4 µM] | .[11.5 µM] | /
O=C(O)c1cccc(Cn2c(Cl)c(/C=N/NC(=O)c3cc4ccccc4cc3O)sc2=O)c1 | / | ? | . | ? | 8.91µM | 4.47µM | / | RECQ1 conf=?;ADP FP counter=.
O=C(COCCOCCOCC(=O)Nc1c(I)cc(I)c(C(=O)O)c1I)Nc1c(I)cc(I)c(C(=O)O)c1I | / | / | . | / | / | / | /
COc1ccc(-c2cc(=O)c3cc(O)ccc3o2)cc1 | . | . | . | . | . | ? | .
CC(=O)n1cc([C@@H]2C=C(C(=O)NCc3ccccc3)O[C@H](OCc3ccc(CO)cc3)C2)c2ccccc21 | / | . | . | . | . | . | /
CC[C@@]1([C@@H]2O[C@@H]([C@H]3O[C@@](O)(CO)[C@H](C)C[C@@H]3C)C[C@@H]2C)CC[C@@H]([C@]2(C)CCC3(C[C@H](O)[C@@H](C)[C@@H]([C@@H](C)[C@@H](OC)[C@H](C)C(=O)O)O3)O2)O1 (some centres not stated) | . | / | / | . | . | . | /
Cc1cc(-c2ccccc2)[nH]c(=O)c1C#N | . | . | . | . | . | . | /
COC(=O)c1sc2ccccc2c1NC(=O)c1ccc(S(=O)(=O)N2CCCCC2C)cc1 (configuration not stated) | . | . | . | . | . | . | / | RECQ1 conf=.;ADP FP counter=.
CN[C@H](CC(C)C)C(=O)N[C@H]1C(=O)N[C@@H](CC(N)=O)C(=O)N[C@H]2C(=O)N[C@H]3C(=O)N[C@H](C(=O)N[C@H](C(=O)O)c4cc(O)cc(O)c4-c4cc3ccc4O)[C@H](O)c3ccc(c(Cl)c3)Oc3cc2cc(c3O[C@@H]2OC(CO)[C@@H](O)[C@H](O)[C@H]2O[C@H]2C[C@](C)(N)[C@H](O)[C@H](C)O2)Oc2ccc(cc2Cl)[C@H]1O (some centres not stated) | / | / | . | / | / | / | /
CNc1ccc(/C=C/C(=O)c2ccc(C)cc2)cc1[N+](=O)[O-] | . | . | . | . | . | ? | .
CCCCN1C=CC(=C2C(=O)c3ccccc3C2=O)C=C1 | . | ? | . | . | . | ? | .
COc1ccc2cc(C)c3nnc(SCC(=O)Nc4cc(OC)c(OC)cc4C(=O)O)n3c2c1 | . | . | ? | . | . | . | / | RECQ1 conf=.;ADP FP counter=.
Cn1cnc([N+](=O)[O-])c1S(=O)(=O)Oc1cccc2ccccc12 | / | . | . | / | / | / | /
O=C1c2ccc3c4c(ccc(c24)C(=O)N1CCCCO)C(=O)N(CCCCO)C3=O | . | . | . | ? | . | 7.08µM | 50.1µM
COC(=O)C1=C(C(=O)OC)[C@@H]2N(Cc3ccccc3)c3ccccc3[C@@]23C[C@@H](C(=O)OC)N(S(=O)(=O)c2ccc(C)cc2)C3=N1 | .[12.3 µM] | / | / | .[12.4 µM] | .[12.4 µM] | .[11.5 µM] | /
O=C(NCCc1ccc(Cl)cc1)c1cc2c(s1)-c1ccccc1OC2 | . | . | . | / | ? | / | /
COc1ccc(OC)c2c(=O)cc(C(=O)O)[nH]c12 | / | . | . | . | . | . | /
Cc1ccc(/C=C2/SC(=O)NC2=S)o1 | ? | . | . | 12.6µM | . | 17.8µM | ? | RECQ1 conf=.;ADP FP counter=35.5µM
Cc1cc(N2CCN(c3nc(-c4ccccc4)cs3)CC2)c2ccccc2n1 | . | . | . | . | . | 8.9µM | . | RECQ1 conf=.;ADP FP counter=.
C=CCSC1=N/C(=C\C=C\c2ccco2)C(=O)S1 | . | ? | . | 10µM | ? | 12.6µM | ? | RECQ1 conf=44.7µM;ADP FP counter=14.1µM
C#CC1(O)CC[C@H]2[C@@H]3CCC4=CCCC[C@@H]4[C@H]3CC[C@@]21C (some centres not stated) | / | / | / | . | / | / | /
Cc1ccc(/C=C2/SC(=S)N(C3CCCCC3)C2=O)o1 | . | . | . | . | . | / | /
SMILES | TDP1 block | Tb PGK inh | GLS inh | APEX1 inh | BLM inh | RECQ1 inh-1 | RECQ1 inh-2 | others
Cc1ccc(CSC2=Nc3ccccc3C3=NC(CC(=O)NCc4ccco4)C(=O)N23)cc1 (configuration not stated) | . | . | . | . | . | ? | ?
Cc1cc(NC(=O)CS(=O)CC(=O)Nc2c(C)cccc2C)ccc1-n1cnnn1 (configuration not stated) | . | . | . | . | . | / | /
CCCOC(=O)NCCCN(C)C | . | / | / | . | . | . | /
CC(=O)OC1CCC2(C)C(COc3ccc4ccc(=O)oc4c3)C(C)(O)CCC2C1(C)C (configuration not stated) | . | . | . | . | . | ? | .
COc1ccc(C(=O)Cn2c3ccccc3n3nc(CCC(=O)O)c(=O)nc23)cc1OC | . | . | . | . | . | . | / | RECQ1 conf=.;ADP FP counter=?
CCNc1ncc2nc(-c3cc(F)cc(F)c3)c(=O)n(CCc3ccccc3)c2n1 | / | / | / | ? | . | ? | 16µM
COCCCNC(=O)c1ccc2c3c(onc13)-c1ccccc1C2=O | . | . | . | ? | . | 12.6µM | 50.1µM
O=C(COC(=O)c1ccc(Cl)nc1)NCc1ccco1 | . | . | . | . | . | . | /
CC(=O)Cn1c2ccccc2n2nc(CCC(=O)O)c(=O)nc12 | . | . | . | . | . | . | /
COc1cc(C(=O)OCC(=O)NCc2ccco2)cc(OC)c1OC | . | . | . | . | . | . | /
CN(C(=O)C1CCN(S(=O)(=O)c2cccc3nonc23)CC1)C1CCCCC1 | . | . | . | . | . | / | /
Cc1noc(C)c1COc1ccc(C(=O)Nc2ccccc2)cc1 | . | . | . | . | . | . | / | RECQ1 conf=.;ADP FP counter=?
N=C(N)c1ccc(OCCCOc2ccc(C(=N)N)cc2)cc1 | / | / | . | / | / | / | /
CCc1nnc(NS(=O)(=O)c2ccc(N/C=C/C(=O)c3ccc(OC)cc3)cc2)s1 | . | . | . | . | . | . | /
CNc1ccc(Br)cc(C(=O)/C=C/c2ccc(OC)cc2)c1=O | . | . | . | ? | ? | ? | .
O=C(Cc1cccs1)NC1C(=O)N2C(C(=O)[O-])=C(C[n+]3ccccc3)CSC12 (configuration not stated) | 2.24µM | / | 11.2µM | / | . | ? | / | RECQ1 conf=?;ADP FP counter=6.31µM

Screening data as filed in PubChem BioAssay.
